# According to PubChem BioAssay (NCATS):
# Results filed as inconclusive are left out. Where a call stands in place of a potency, no number is given. Values without a mark were called inactive. Calls of active or inactive are those of the source. Calls come from the whole dose curve; as a rule, active = well fitted inhibition curve with a large enough effect; inconclusive = small, poorly fitted or top-dose-only effect; inactive = flat fitted curve, though single readings scatter.
# Assays:
# TAB165 = experiment: qHTS profiling for inhibitors of Plasmodium falciparum proliferation (AID 504749); note: potency is the fitted concentration of half-maximal effect; conditions: P. falciparum in erythrocytes, SYBR Green DNA, 72 h; series mostly up to 28.7 µM
# How it was run: (§1)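 Readout was DNA-dye fluorescence from lysed cultures, ex 485/em 535 nm. Parasitized red cells had grown 72 h with compound; data scaled between 0.29 uM artemisinin and DMSO wells and corrected using vehicle-only plates.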
# W2 = experiment: as above; conditions: P. falciparum in erythrocytes, SYBR Green DNA, 72 h; series mostly up to 28.7 µM
# How it was run: as §1
# HaCat [1] = experiment: Cytotoxic Profiling of Annotated Libraries Using Quantitative High-Throughput Screening (AID 1296008); conditions: Five cell lines viability, CellTiter-Glo ATP luminescence, 48-72 h; max response: active compounds read low; note: potency is the fitted concentration of half-maximal effect
# How it was run: (§2)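 Cells exposed to compounds for 48 or 72 hr at 37 degrees Celsius. Viability read as ATP-coupled luminescence with CellTiter-Glo after 10 min at room temperature.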
# MCC-13 = experiment: qHTS assay to identify novel small-molecules to repurpose for Merkel cell carcinoma treatment (AID 1296009); conditions: MCC and control cell lines, CellTiter-Glo viability, 72 h; series mostly up to 46 µM
# How it was run: (§3)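 Cells were incubated with compound for 72 hr at 37 degree celsius before CellTiter-Glo addition. Luminescence was normalized with no-cell wells as full cytotoxicity and DMSO as baseline.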
# HACAT [2] = experiment: as above; conditions: MCC and control cell lines, CellTiter-Glo viability, 72 h; at 44.8 µM (top of the series) unless noted
# How it was run: as §3
# NIH3T3 = experiment: Cytotoxic Profiling of Annotated Libraries Using Quantitative High-Throughput Screening (AID 1296008); conditions: Five cell lines viability, CellTiter-Glo ATP luminescence, 48-72 h; max response: active compounds read low; note: potency is the fitted concentration of half-maximal effect
# How it was run: as §2
# HEK293 = experiment: as above; conditions: Five cell lines viability, CellTiter-Glo ATP luminescence, 48-72 h; max response: active compounds read low
# How it was run: as §2
# HEK293T = experiment: qHTS assay to identify novel small-molecules to repurpose for Merkel cell carcinoma treatment (AID 1296009); conditions: MCC and control cell lines, CellTiter-Glo viability, 72 h; at 44.8 µM (top of the series) unless noted
# How it was run: as §3
# KB-3-1 = experiment: Cytotoxic Profiling of Annotated Libraries Using Quantitative High-Throughput Screening (AID 1296008); conditions: Five cell lines viability, CellTiter-Glo ATP luminescence, 48-72 h; max response: active compounds read low; note: potency is the fitted concentration of half-maximal effect
# How it was run: as §2
# Note: nearly all actives have a fitted effect of over 60% in size.
structure (smiles),measurement,setting,value
OCCN1CCN(CC/C=C2/c3ccccc3Sc3ccc(C(F)(F)F)cc32)CC1,Potency,TAB165,10 µM (active)
same,Potency,W2,1.9 µM (active)
same,max response,HaCat [1],-11.5%
CC[N+](C)(C)c1cccc(O)c1,Potency,TAB165,inactive
same,Potency,W2,inactive
C#CCN(C)CCCOc1ccc(Cl)cc1Cl,Potency,TAB165,inactive
same,Potency,MCC-13,inactive
CC1=NS(=O)(=O)c2cc(Cl)ccc2N1,outcome,HACAT [2],inactive
same,Potency,MCC-13,inactive
CCN(CC)CCOCCOC(=O)C1(c2ccccc2)CCCC1,Potency,TAB165,8.91 µM (active)
same,Potency,W2,0.953 µM (active)
same,outcome,HACAT [2],inactive
same,Potency,MCC-13,inactive
COCC(=O)O[C@]1(CCN(C)CCCc2nc3ccccc3[nH]2)CCc2cc(F)ccc2[C@@H]1C(C)C,Potency,TAB165,2 µM (active)
same,Potency,W2,0.12 µM (active)
CCc1cccc(N(C)C(N)=Nc2cccc3ccccc23)c1,Potency,W2,0.757 µM (active)
same,max response,HaCat [1],-4.04%
same,max response,NIH3T3,-9.35%
COC(=O)C1=C(C)NC(C)=C(C(=O)OC(C)(C)CN(C)CCC(c2ccccc2)c2ccccc2)C1c1cccc([N+](=O)[O-])c1 (centres undefined),Potency,TAB165,2.24 µM (active)
same,Potency,W2,1.2 µM (active)
same,Potency,HEK293,10.6 µM (active)
CC(C)NCC(O)c1cc(O)cc(O)c1 (centres undefined),outcome,HACAT [2],inactive
same,Potency,MCC-13,inactive
C[N+](C)(C)CCCCCCCCCC[N+](C)(C)C,Potency,TAB165,3.16 µM (active)
same,Potency,W2,4.78 µM (active)
CCOC(=O)C1=C(C)NC(C)=C(C(=O)OC)C1c1cccc(Cl)c1Cl (centres undefined),outcome,HaCat [1],inactive
same,outcome,HACAT [2],inactive
same,Potency,MCC-13,inactive
Cc1cccc(C)c1NC(=O)C(C)N (centres undefined),outcome,HACAT [2],inactive
same,Potency,MCC-13,inactive
COc1ccc([C@@H]2Sc3ccccc3N(CCN(C)C)C(=O)[C@@H]2OC(C)=O)cc1,Potency,TAB165,inactive
CN(C)CCN(Cc1cccs1)c1ccccn1,Potency,W2,1.9 µM (active)
same,outcome,HACAT [2],inactive
same,Potency,MCC-13,inactive
C[C@]12CCC(=O)C=C1CC[C@@H]1[C@@H]2C(=O)C[C@@]2(C)[C@H]1CC[C@]2(O)C(=O)CO,outcome,HEK293,inactive
same,max response,NIH3T3,1.17%
same,outcome,HEK293T,inactive
same,Potency,MCC-13,inactive
CSc1ccc(C(=O)c2[nH]c(=O)[nH]c2C)cc1,Potency,TAB165,inactive
same,Potency,W2,inactive
same,outcome,HACAT [2],inactive
same,Potency,MCC-13,inactive
NS(=O)(=O)c1cc2c(cc1Cl)NC(C1CC3C=CC1C3)NS2(=O)=O (centres undefined),Potency,TAB165,inactive
same,outcome,HEK293,inactive
same,max response,KB-3-1,-20.4%
same,outcome,HEK293T,inactive
same,Potency,MCC-13,inactive
CN(C)CC[C@@H](c1ccc(Br)cc1)c1ccccn1,Potency,W2,0.849 µM (active)
same,outcome,HACAT [2],inactive
same,Potency,MCC-13,inactive
CN1CCN(CC(=O)N2c3ccccc3C(=O)Nc3cccnc32)CC1,Potency,TAB165,inactive
same,Potency,W2,inactive
same,outcome,HACAT [2],inactive [at 4.96 µM]
same,"activity change, negative = cytotoxicity",MCC-13,8.41% [at 4.84 µM]
NC1=NCC2c3ccccc3Cc3ccccc3N12 (centres undefined),Potency,TAB165,inactive
same,Potency,W2,inactive
same,max response,HaCat [1],-7.94%
same,max response,KB-3-1,-4.43%
same,max response,NIH3T3,-2.29%
same,Potency,MCC-13,inactive
CN(C)C(=O)Oc1ccc[n+](C)c1,Potency,TAB165,inactive
same,Potency,W2,inactive
same,outcome,HEK293T,inactive
same,Potency,MCC-13,inactive
CN(C(=O)CCCOc1ccc2[nH]c(=O)ccc2c1)C1CCCCC1,max response,KB-3-1,-8.72%
same,max response,NIH3T3,-24.3%
same,Potency,MCC-13,inactive
CC(C)COCC(CN(Cc1ccccc1)c1ccccc1)N1CCCC1 (centres undefined),Potency,HEK293,18.8 µM (active)
same,Potency,NIH3T3,26.6 µM (active)
